The source of these data is PubChem BioAssay (NCATS).

The structures appear in SMILES notation. Results filed as inconclusive are left out. Where a call stands in place of a potency, no number is given. Calls of active or inactive are those of the source. Calls come from the whole dose curve.
Potency is the fitted concentration of half-maximal effect.

This assay can be described thus: Cytotoxicity counterscreen for inhibitors of SARS-CoV-2 cell entry (AID 1645845). Note: nearly all actives have a fitted effect of over 50% in size. Particulars: cell viability (SARS-CoV-2 entry assay cells); series mostly up to 57.1 µM. A digest of the protocol:
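Expi293F/hACE2 cells seeded overnight; cpd pin-transferred in DMSO, 1 h preincubation, + media, 48 h 37 C 5% CO2; ATPLite 1step luminescence; normalized to cells and no cells.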
(In general: A counterscreen serves to expose hits that act by an unwanted route or on another target.)
Consider `O=C(O)CCc1ccc(NCc2cccc(Oc3ccccc3)c2)cc1`, for which the Potency result is “inactive”. Next, `CN(C)CC/C=C1/c2ccccc2COc2ccc(CC(=O)O)cc21`: “inactive”; `COc1cc(Oc2ccnc3cc(OC)c(OC)cc23)ccc1NC(=O)NC(C)c1nccs1` (stereo not drawn): “inactive”; `CCOC(=O)C(C)Oc1cccc2c(=O)n(CC(=O)Nc3ccc4c(c3)OCCO4)ccc12` (stereo not drawn): “inactive”. Next, `COc1cccc2c1CCCC2CCCN1CCN(C2CCCCC2)CC1` (stereo not drawn): “inactive”; `Cn1c(=O)c(F)c(Nc2ccc(I)cc2F)c2c(=O)n(C[C@@H](O)CO)cnc21`: “inactive”; `C[C@@H]1CCN(C(=O)CC#N)C[C@@H]1N(C)c1ncnc2[nH]ccc12`: “inactive”.

Consider `Cc1cnc(-c2cnc(NCCNc3ccc(C#N)cn3)nc2-c2ccc(Cl)cc2Cl)[nH]1`, for which the Potency result was “inactive”. `CC(=O)NCCC(=O)N[C@@H](CCC(N)=O)C(=O)N[C@@H](CO)C(=O)N[C@@H](CCC(N)=O)C(=O)N[C@@H](CCC(N)=O)C(=O)N[C@H](C(=O)N[C@@H](Cc1ccccc1)C(=O)N[C@]1(C)CCCCCCC=CCCC[C@@](C)(C(=O)N[C@@H](CCC(N)=O)C(=O)N[C@@H](CC(N)=O)C(N)=O)NC(=O)[C@H](CC(C)C)NC(=O)[C@H](CC(C)C)NC(=O)[C@@H](CCCNC(=N)N)NC(=O)[C@H](Cc2c[nH]c3ccccc23)NC(=O)[C@H](CC(C)C)NC(=O)[C@H](CC(N)=O)NC1=O)[C@H](C)O`: the Potency entry is “inactive”. Take `OCCC#Cc1nc(-c2ccc(F)cc2)c(-c2ccncc2)n1CCCc1ccccc1`: the Potency result was “inactive”.

With `NC(=O)c1ccc(-c2nc(-c3ccc4c(c3)OCO4)c(-c3ccccn3)[nH]2)cc1`, the Potency result is “inactive”. The value for `CC(C)(C)c1cc(NC(=O)Nc2ccc(-c3cn4c(n3)sc3cc(OCCN5CCOCC5)ccc34)cc2)no1` was “inactive”; that for `CC(C)C(=O)Nc1ncc(-c2cc(C(F)F)nn2-c2c(Cl)cccc2Cl)s1` was “inactive”.

As to `Cc1cccc(-c2[nH]ncc2-c2ccc3ncccc3n2)n1`, the Potency entry was “inactive”. For the compound `[O-][n+]1cccc(/C(Cl)=N/OC[C@@H](O)CN2CCCCC2)c1`, the Potency result is “inactive”.

In the case of `Cn1cncc1[C@@](N)(c1ccc(Cl)cc1)c1ccc2c(c1)c(-c1cccc(Cl)c1)cc(=O)n2C`, the Potency entry was “inactive”. Next, `CNC(=O)c1cc(Oc2ccc(NC(=O)Nc3cc(C(C)(C)C)nn3-c3ccc4ncccc4c3)c(F)c2)ccn1`: “inactive”; `CCOC(CN1C(=O)[C@](CC(=O)Nc2ccc(C)cc2)(NC(=O)Nc2ccc(C)cc2)c2ccccc21)OCC`: “inactive”; `CC(=O)Oc1ccccc1C(=O)O`: “inactive”. Next, `O=C(Nc1cccnc1)N1CCC(Cc2cccc(Oc3ccc(C(F)(F)F)cn3)c2)CC1`: 20 µM (active).

Consider `c1ccc(-c2nn3c(c2-c2ccnc4cc(OCCN5CCOCC5)ccc24)CCC3)nc1`, for which the Potency entry was “inactive”.

Turning to `Fc1ccc(Cl)cc1-c1nc(Nc2ccncc2)c2nccnc2n1`, the Potency entry was “inactive”.

Consider `CC1(C)CCC(c2ccc(Cl)cc2)=C(CN2CCN(c3ccc(C(=O)NS(=O)(=O)c4ccc(N[C@H](CCN5CCOCC5)CSc5ccccc5)c(S(=O)(=O)C(F)(F)F)c4)cc3)CC2)C1`, for which the Potency entry was “inactive”. With `CCCS(=O)(=O)Nc1ccc(F)c(C(=O)c2c[nH]c3ncc(Cl)cc23)c1F`, the Potency entry is “inactive”. Next, `CS(=O)(=O)Oc1ccc2c(NC(N)=O)c(C(=O)c3ccc(Cl)cc3Cl)oc2c1`: “inactive”; `Cc1ccc(NC(=O)c2cccc(C(C)(C)C#N)c2)cc1Nc1ccc2ncn(C)c(=O)c2c1`: “inactive”; `C[C@@H]1CN(CC(=O)Nc2ccc3c(c2)Cc2cccc(-c4cc(=O)cc(N5CCOCC5)o4)c2S3)C[C@H](C)O1`: 14.1 µM (active). As for `CC[C@H](Nc1ncnc2nc[nH]c12)c1nc2cccc(F)c2c(=O)n1-c1ccccc1`, the Potency entry is “inactive”. Regarding `NC(=O)c1c(OCc2c(F)cc(Br)cc2F)nsc1NC(=O)NCCCCN1CCCC1`, the Potency entry was “inactive”.

For `CCCCC(CC)COC(=O)/C=C/c1ccc(OC)cc1` (stereo not drawn), the Potency result was “inactive”. `COc1nc(-c2ccc3c(c2)OCO3)n(-c2ccc(NC(=O)CSc3ccccc3)cc2)n1`: the Potency entry was “inactive”.

In the case of `O=C(Nc1cc(C(F)(F)F)cc(C(F)(F)F)c1)c1cc(Cl)ccc1O`, the Potency is 1.58 µM (active).

For `Clc1ccccc1CN1CCc2sccc2C1`, the Potency entry is “inactive”.

Consider `O=c1[nH]c2ccccc2n1C1CCN(Cc2ccc(-c3[nH]c4cc5ncnc5cc4nc3-c3ccccc3)cc2)CC1`, for which the Potency result is “inactive”. The value for `Cc1cc2c(F)c(Oc3ncnn4cc(OC[C@@H](C)O)c(C)c34)ccc2[nH]1` was “inactive”; that for `O=C(O)[C@H](Cc1c[nH]c2ccccc12)N1C(=O)c2ccccc2C1=O` was “inactive”; that for `COc1cc2ncn(-c3cc(OCc4ccccc4C(F)(F)F)c(C(N)=O)s3)c2cc1OC` was 2.51 µM (active). Next, `S=c1[nH]c2ccccc2s1`: “inactive”.
